Active and inactive are the calls of the source.
How the values were obtained:
[1] = small molecules captured by biotinylated probe aFSTL3 – biochemical, small-molecule microarray, fluorescence 635/667, stem cell growth factor project, primary screen (AID 1064); settings: higher = more signal;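 further: measures binding of the biotinylated anti-FSTL3 antibody to printed compounds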
[2] = binders from COS7 lysate, DM2A8 probe, primary screen, torsin A project, cell lysate, small-molecule microarray, fluorescence 635/667 (AID 1065); settings: higher = more signal, COS7 lysate expressing mutant human TOR1A
[3] = small molecules captured by biotinylated probe aFGF2 – biochemical, small-molecule microarray, fluorescence 635/667, stem cell growth factor project, primary screen (AID 1067); settings: higher = more signal;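 further: measures binding of biotinylated aFGF2 protein to printed compounds on slides; z-score merges feature fluorescence and signal-to-noise across triplicate slides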
[4] = small molecules captured by biotinylated probe aFGF10 – biochemical, small-molecule microarray, fluorescence 635/667, stem cell growth factor project, primary screen (AID 1071); settings: higher = more signal;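 further: score merges 667 nm spot intensity and signal to noise from triplicate slides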
[5] = target: Neurogenic locus notch homolog protein 2 (Homo sapiens) (UniProt Q04721); test: small molecules binding Notch2 protein – biochemical, small-molecule microarray, 635 nm fluorescence, stem cell growth factors, primary screen (AID 1073); settings: higher = more signal
[6] = target: Pro-neuregulin-1, membrane-bound isoform (Homo sapiens) (UniProt Q02297); test: small molecules binding neuregulin-1 protein – biochemical, small-molecule microarray, fluorescence 635/667, psychiatric disease protein project, primary screen (AID 1075); settings: NRG1 binding, 635 nm fluorescence, higher = more signal;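 further: score combines 667 nm spot fluorescence with signal to noise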
[7] = tested on: Neuregulin-1 EGF-like domain; test: small molecules binding NRG1 EGF domain – biochemical, small-molecule microarray, 635 nm fluorescence, primary screen (AID 1081); settings: higher = more signal;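 further: binding of the protein to compounds printed on small-molecule microarray slides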
[8] = FRG1 expression reporter modulators in myotubes – cell-based, C2C12 myotubes, firefly/Renilla luciferase, luminescence, FRG1 inhibition for FSHD, primary screen (AID 1084); settings: FRG1 promoter luciferase, higher = more signal, called active from +8 up or from −8 down
[9] = small molecules captured by biotinylated probe aFST – biochemical, small-molecule microarray, fluorescence 635/667, stem cell growth factor project, primary screen (AID 1086); settings: higher = more signal;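 further: score merges 667 nm fluorescence with signal-to-noise of each printed compound spot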
[10] = binders of probe aHhip on microarray, primary screen, stem cell growth factor project, biochemical, small-molecule microarray, fluorescence 635/667 (AID 1087); settings: higher = more signal;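 further: score merges spot fluorescence at 667nm with spot signal to noise ratio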
[11] = tested on: PRMT1 (protein arginine N-methyltransferase 1); test: small molecules binding arginine methyltransferase PRMT1 – biochemical, small-molecule microarray, 635 nm fluorescence, primary screen (AID 1088); settings: higher = more signal;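 further: binding of Prmt1 protein to compounds spotted on small-molecule microarray slides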
[12] = growth effects on S. cerevisiae YJM789 – YJM789 clinical isolate, OD600, 24 h, basal, primary screen (AID 1089); settings: higher = more signal, called active from +8 up or from −8 down;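 further: growth of clinical yeast isolate S. cerevisiae YJM 789 seeded 1000 cells per well; test concentration not given here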
[13] = S. pombe growth modifiers, basal conditions – strain 972, OD600, 24 h, no modulator, primary screen (AID 1090);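 further: basal condition with compound alone and no growth modifier present; test concentration not given here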; settings: S. pombe 972 growth, higher = more signal, called active from +8 up or from −8 down
[14] = budding yeast growth modifiers under rapamycin – strain BY4716, OD600, 96 h, primary screen (AID 1091); further: test concentration not given here; settings: S. cerevisiae BY4716 + rapamycin, higher = more signal, called active from +8 up or from −8 down
[15] = target: Torsin-1A-interacting protein 2 (Homo sapiens) (UniProt Q8NFQ8); test: small molecules binding lysate-expressed LULL1 – cell lysate, human LULL1 lysate, 635/667 nm fluorescence, primary screen (AID 1092); settings: small-molecule microarray, hLULL1 lysate binding, 635 nm fluorescence; higher = more signal;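 further: probe is lysate of COS7 cells overexpressing human LULL1; score merges per-feature 667 nm fluorescence with signal-to-noise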
[16] = optical density change of DRC41 E. coli – strain DRC41, OD650, 24 h, E. coli filamentation project, primary screen (AID 1093);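 further: MC1000 strain lacking acrAB efflux and sulA so SOS filamentation is blocked; test concentration not given here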; settings: E. coli DRC41 growth, higher = more signal, called active from +8 up or from −8 down
[17] = probe aLefty2 binding to arrayed compounds – biochemical, biotinylated probe, 635/667 nm fluorescence, primary screen (AID 1094); settings: small-molecule microarray, higher = more signal;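 further: score merges spot fluorescence near 667 nm with spot signal-to-noise ratio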
[18] = tested on: Noggin (protein binding on small-molecule microarray); test: small molecules binding Noggin protein – biochemical, 635/667 nm fluorescence, primary screen (AID 1095); settings: 635 nm fluorescence, higher = more signal;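 further: score merges 667 nm feature fluorescence with signal to noise over triplicate slides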
[19] = target: Neurogenic locus notch homolog protein 3 (Homo sapiens) (UniProt Q9UM47); test: small molecules binding NOTCH3 protein – biochemical, 635/667 nm fluorescence, primary screen (AID 1096); settings: small-molecule microarray, 635 nm fluorescence, higher = more signal
[20] = probe aEGFR binding to arrayed compounds – biochemical, biotinylated probe, 635/667 nm fluorescence, primary screen (AID 1097); settings: small-molecule microarray, higher = more signal;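 further: probe is a biotinylated anti-EGFR antibody binding compounds printed on slides; score combines fluorescence near 667 nm and signal to noise of each spot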

Torsin-1A-interacting protein 2 (Homo sapiens), sequence (Q8NFQ8 whole entry, looked up): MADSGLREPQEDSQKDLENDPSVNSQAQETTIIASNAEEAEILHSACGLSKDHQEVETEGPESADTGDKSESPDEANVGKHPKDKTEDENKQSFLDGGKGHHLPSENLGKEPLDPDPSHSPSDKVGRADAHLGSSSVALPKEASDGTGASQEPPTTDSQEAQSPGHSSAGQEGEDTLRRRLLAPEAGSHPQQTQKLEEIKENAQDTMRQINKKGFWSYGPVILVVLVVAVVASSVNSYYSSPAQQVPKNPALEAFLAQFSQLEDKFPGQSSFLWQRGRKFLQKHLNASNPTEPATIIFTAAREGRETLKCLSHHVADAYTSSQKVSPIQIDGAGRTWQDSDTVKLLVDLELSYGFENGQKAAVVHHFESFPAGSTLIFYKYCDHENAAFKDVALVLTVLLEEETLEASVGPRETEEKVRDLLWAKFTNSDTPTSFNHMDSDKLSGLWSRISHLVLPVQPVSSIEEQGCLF
Neurogenic locus notch homolog protein 3 (Homo sapiens), sequence (Q9UM47 whole entry, looked up): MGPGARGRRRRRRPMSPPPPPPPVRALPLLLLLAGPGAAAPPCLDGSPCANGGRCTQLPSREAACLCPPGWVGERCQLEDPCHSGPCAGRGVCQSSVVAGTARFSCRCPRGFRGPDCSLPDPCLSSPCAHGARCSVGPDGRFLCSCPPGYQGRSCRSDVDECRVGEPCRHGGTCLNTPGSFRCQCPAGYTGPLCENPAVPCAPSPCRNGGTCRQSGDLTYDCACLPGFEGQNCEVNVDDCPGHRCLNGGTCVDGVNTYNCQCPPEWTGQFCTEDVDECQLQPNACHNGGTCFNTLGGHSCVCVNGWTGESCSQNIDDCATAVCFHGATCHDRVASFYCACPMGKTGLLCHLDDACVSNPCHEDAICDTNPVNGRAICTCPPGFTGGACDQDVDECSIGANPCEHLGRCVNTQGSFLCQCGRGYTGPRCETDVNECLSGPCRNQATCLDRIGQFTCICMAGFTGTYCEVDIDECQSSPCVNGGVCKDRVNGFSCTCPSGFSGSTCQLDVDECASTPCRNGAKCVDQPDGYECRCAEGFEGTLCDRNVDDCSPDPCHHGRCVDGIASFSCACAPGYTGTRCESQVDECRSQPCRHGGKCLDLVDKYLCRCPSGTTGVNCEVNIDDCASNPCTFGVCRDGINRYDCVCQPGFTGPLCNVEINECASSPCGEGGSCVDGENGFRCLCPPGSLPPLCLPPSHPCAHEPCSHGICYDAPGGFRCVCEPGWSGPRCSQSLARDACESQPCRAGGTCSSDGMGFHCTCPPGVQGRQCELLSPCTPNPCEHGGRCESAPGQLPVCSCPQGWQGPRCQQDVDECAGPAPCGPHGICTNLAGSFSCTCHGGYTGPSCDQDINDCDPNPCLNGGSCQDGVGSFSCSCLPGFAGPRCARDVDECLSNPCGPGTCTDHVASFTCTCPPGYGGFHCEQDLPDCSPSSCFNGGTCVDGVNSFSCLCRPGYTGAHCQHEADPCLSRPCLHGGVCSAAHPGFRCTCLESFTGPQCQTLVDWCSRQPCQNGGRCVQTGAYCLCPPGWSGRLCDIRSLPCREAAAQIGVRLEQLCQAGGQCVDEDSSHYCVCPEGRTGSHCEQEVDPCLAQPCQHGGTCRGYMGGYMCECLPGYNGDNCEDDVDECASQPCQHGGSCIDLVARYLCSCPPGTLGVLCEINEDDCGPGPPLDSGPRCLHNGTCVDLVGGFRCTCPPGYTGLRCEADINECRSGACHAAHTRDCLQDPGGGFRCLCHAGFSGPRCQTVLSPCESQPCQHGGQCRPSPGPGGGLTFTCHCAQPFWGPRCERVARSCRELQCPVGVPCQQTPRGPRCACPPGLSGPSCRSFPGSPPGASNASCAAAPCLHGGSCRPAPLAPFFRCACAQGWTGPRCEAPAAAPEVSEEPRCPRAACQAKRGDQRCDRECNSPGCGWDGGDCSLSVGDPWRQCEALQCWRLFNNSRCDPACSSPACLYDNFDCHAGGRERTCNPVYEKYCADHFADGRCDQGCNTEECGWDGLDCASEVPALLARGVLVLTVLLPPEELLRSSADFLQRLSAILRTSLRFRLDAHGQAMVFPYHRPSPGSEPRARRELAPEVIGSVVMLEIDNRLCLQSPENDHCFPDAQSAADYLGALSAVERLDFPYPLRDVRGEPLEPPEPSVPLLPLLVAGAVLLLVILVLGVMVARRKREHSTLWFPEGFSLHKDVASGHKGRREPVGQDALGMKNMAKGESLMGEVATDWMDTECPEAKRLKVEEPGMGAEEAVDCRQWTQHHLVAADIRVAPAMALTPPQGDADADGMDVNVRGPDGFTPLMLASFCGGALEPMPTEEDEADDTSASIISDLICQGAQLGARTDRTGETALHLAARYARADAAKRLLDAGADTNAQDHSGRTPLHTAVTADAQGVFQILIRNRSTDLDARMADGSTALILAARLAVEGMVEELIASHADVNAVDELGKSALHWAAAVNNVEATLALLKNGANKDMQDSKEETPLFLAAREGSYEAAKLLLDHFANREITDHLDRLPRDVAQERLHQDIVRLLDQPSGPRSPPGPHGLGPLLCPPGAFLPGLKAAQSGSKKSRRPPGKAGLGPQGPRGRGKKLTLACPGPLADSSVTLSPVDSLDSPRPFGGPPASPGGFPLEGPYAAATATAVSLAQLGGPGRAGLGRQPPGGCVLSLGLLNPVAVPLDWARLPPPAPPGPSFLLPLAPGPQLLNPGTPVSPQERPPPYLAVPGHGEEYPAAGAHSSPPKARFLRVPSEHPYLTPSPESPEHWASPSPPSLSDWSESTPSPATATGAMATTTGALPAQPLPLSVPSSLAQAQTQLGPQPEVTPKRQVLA
Pro-neuregulin-1, membrane-bound isoform (Homo sapiens), sequence (Q02297 whole entry, looked up, the tested form may be a part, canonical isoform): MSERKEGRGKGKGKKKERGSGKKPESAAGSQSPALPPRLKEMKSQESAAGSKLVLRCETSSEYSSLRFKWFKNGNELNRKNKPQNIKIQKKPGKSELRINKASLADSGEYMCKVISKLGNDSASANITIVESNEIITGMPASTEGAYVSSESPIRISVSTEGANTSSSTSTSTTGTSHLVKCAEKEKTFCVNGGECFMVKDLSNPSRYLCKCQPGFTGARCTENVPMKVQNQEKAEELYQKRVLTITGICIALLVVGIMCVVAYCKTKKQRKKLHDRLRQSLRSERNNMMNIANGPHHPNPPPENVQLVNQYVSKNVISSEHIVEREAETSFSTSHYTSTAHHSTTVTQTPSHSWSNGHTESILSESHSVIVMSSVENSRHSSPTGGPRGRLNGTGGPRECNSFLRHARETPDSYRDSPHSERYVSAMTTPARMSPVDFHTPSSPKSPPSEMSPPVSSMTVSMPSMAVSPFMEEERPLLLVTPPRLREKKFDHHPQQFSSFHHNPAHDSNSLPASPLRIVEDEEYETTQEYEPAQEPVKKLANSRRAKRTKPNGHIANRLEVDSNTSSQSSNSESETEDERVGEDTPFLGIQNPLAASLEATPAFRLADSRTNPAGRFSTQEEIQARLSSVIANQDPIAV

SMILES	composite z-score [1]	composite z-score [2]	composite z-score [3]	composite z-score [4]	composite z-score [5]	composite z-score [6]	composite z-score [7]	z-score [8]	composite z-score [9]	composite z-score [10]	composite z-score [11]	z-score [12]	z-score [13]	z-score [14]	composite z-score [15]	z-score [16]	composite z-score [17]	composite z-score [18]	composite z-score [19]	composite z-score [20]
CCOC(=O)C[C@H]1[C@H](OC(=O)Cc2ccc3c(c2)OCO3)[C@@H](NC(=O)c2ccccc2)c2cc(OCCCO)ccc2N1C(=O)Cc1ccc(OC)cc1	-0.483	0.147	-0.0038	0.306	0.523	0.726	0.049	-2.56 (inactive)	-0.249	-0.261	0.498	-2.62 (inactive)	-0.91 (inactive)	-0.602 (inactive)	0.837	-0.429 (inactive)	-0.0915	0.0752	0.206	-0.0978
COCCCNC(=O)[C@@H]1c2ccccc2C(=O)N(Cc2cc(C(F)(F)F)cc(C(F)(F)F)c2)[C@H]1c1ccc(CO)cc1	-0.468	0.668	-0.182	-0.568	-0.0254	0.686	0.887	0.309 (inactive)	1.49	-0.34	-0.217	0.109 (inactive)	0.144 (inactive)	-0.405 (inactive)	0.928	0.329 (inactive)	-0.164	-0.441	-0.305	0.45
CC(C)C[C@@H]1NC(=O)[C@@H]2C[C@H](C(=O)NCCCC[N+](C)(C)C)[C@H](c3ccc(O)cc3)N2C1=O	-0.358	1.4	-0.116	0.639	0.113	1.54	1.32	0.53 (inactive)	0.221	0.319	1.53	-0.246 (inactive)	0.491 (inactive)	-1.48 (inactive)	1.76	0.0731 (inactive)	-0.0295	1.91	1.02	0.0251
CN(C)C(=O)[C@@]1(CCS(=O)(=O)c2ccccc2)N=C(c2ccc(OCCCO)cc2)O[C@H]1c1ccccc1N=[N+]=[N-]	-0.35	0.259	0.167	0.792	1.32	1.55	0.551	0.401 (inactive)	1.49	-0.0994	1.55	-1.01 (inactive)	-0.173 (inactive)	0.914 (inactive)	3.1	0.635 (inactive)	0.0554	0.987	1.11	-0.0168
COCCOC(=O)N1C(=O)[C@@]2(c3cc(C#Cc4ccc(OC)cc4)ccc31)[C@H](C(=O)N1CCCCCCC1)[C@H]1C(=O)O[C@H](c3ccccc3)[C@H](c3ccccc3)N1[C@@H]2c1ccccc1OCCO	3.15	0.486	0.685	0.265	1.13	1.29	1.12	-0.575 (inactive)	3.04	2.21	1.44	1.83 (inactive)	1.44 (inactive)	3.98 (inactive)	3.66	-0.291 (inactive)	1.63	1.91	1.12	1.02

Reference: PubChem BioAssay
